# From PubChem
# Many of the other results were omitted from the sample, so hits are more common in it than they were.
# Sa growth 42C: blocks Staphylococcus aureus growth | relative growth, % (test concentration not listed) | hit rate 0.53% among 170,000 | S. aureus RN4220 growth, OD600, 20 h, 42 °C; active compounds read low;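 active means relative growth at most 50% at the other temperature and 20+ points below 30 °C, or under 10% at both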
# S aureus helic: blocks Staphylococcus aureus DNA helicase; purified S. aureus helicase, fluorescence unwinding assay; hit rate 0.05% among 120,000; inhibition, % (concentration not given with the values); in the data active means inhibition above about 25%, passing the limit was not always enough;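 further: 0% = mean of negative control wells and 100% = mean of positive control wells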
# Starred values were filed as active, the others as inactive; . = no result shown; ! = not active in a repeat.
SMILES,Sa growth 42C,S aureus helic
Cc1cccc(N(Cc2ccccc2)C(=O)c2nc3nc(C)cc(C)n3n2)c1,68.8,-7.0
O=Cc1c(O)c2ccccc2c2ccccc12,9.1*,-2.0
Cc1csc(=O)n1CC(=O)NC1CCC(C)CC1 (centres undefined),100.2,-7.0
CCOC(=O)c1nn(-c2ccc(OCC)cc2)cc1O,.,-9.0
Clc1cc2c(c3ncccc13)OCN(CCc1ccccc1)C2,95.0,14.0
CCC(=O)NC1CCNCC1,104.9,1.0
CCOc1cccc(C2c3c(-c4cc(C)ccc4O)n[nH]c3C(=O)N2Cc2ccco2)c1 (centres undefined),35.5*,.
CCN(CC)S(=O)(=O)c1ccc(Sc2cccc(C(F)(F)F)c2)nc1,90.3,16.0
C#CC(CC)(CC)NC(=O)Cc1n[nH]c(=O)c2ccccc12,99.5,5.0
COc1ccc(Cn2nnc3c(=O)[nH]c(C4CCN(C(=O)c5ccc(C)cc5)CC4)nc32)cc1OC,10.3,.
Cc1ccc(S(=O)(=O)c2nc(-c3ccccc3)oc2S(=O)(=O)c2ccc(C)cc2)cc1,92.3,19.0
COC(=O)c1cn(-c2ccccc2)nc1-c1cccs1,18.4*,-5.0
O=C(O)Cc1coc(-c2ccc(F)cc2)n1,77.7,-19.0
COCc1nnc(NS(=O)(=O)c2ccc(OC)cc2)s1,94.9,8.0
Cc1ccc(CN2C(=O)/C(=C\c3ccc(C(=O)N4CCN(c5ncccn5)CC4)cc3)Oc3ccccc32)cc1,100.5,7.0
CC1CC(C)CN(CCCN)C1 (centres undefined),85.5,9.0
c1ccc2cc3c(Nc4ccc(N5CCOCC5)cc4)ccnc3cc2c1,98.9,18.0
CC(C)=NNC(=O)CN(C1=NS(=O)(=O)c2ccccc21)c1ccccc1,83.6,-27.0
Cc1c(C)c(C)c(C#CCO)c(C)c1C,3.2*,-13.0
FC(F)(F)c1ccc2ccccc2c1Cl,101.3,-20.0
O=C(/C=C/C(=O)c1ccc2ccccc2c1)c1ccccc1,-0.4*,3.0
Cc1ccccc1OCC(=O)Nc1cccnc1,125.5,-13.0
N#CSc1sc(N)nc1-c1ccccc1,0.1*,19.0
COc1ccc(C(=O)NCC(c2ccc3c(c2)OCO3)N2CCOCC2)cc1 (centres undefined),85.0,.
CCOC(CSc1nc2ccccc2[nH]1)OCC,.,12.0
SMILES,Sa growth 42C,S aureus helic
CC(C)Cn1c(=S)[nH]c2scc(-c3cccs3)c2c1=O,8.9*,9.0
CCS(=O)(=O)c1cccc(C(=O)Nc2nccs2)c1,103.4,14.0
CCN(CC)Cc1c(O)ccc2oc(C)c(C(=O)Nc3ccccc3C)c12,97.9,12.0
N#C/C(=C\c1ccc(-c2cc(C(F)(F)F)ccc2Cl)o1)C(=O)O,96.0,-5.0
CCN(Cc1ccccc1)C(=O)Nc1c[nH]c2ccccc12,3.6*,-13.0
COc1ccc(OCc2nnco2)cc1,107.1,10.0
CCc1ccccc1-n1c(=O)oc2ccc(Cl)cc2c1=O,-0.8*,-17.0
Cc1nc(SCC(=O)N2CCCC2c2ccc3c(c2)OCCCO3)c(C#N)c(C)c1C (centres undefined),84.0,-14.0
CCC(C)S(=O)(=O)c1oc(-c2ccc(F)cc2)nc1S(=O)(=O)c1ccc(F)cc1 (centres undefined),14.8*,.
Cc1ccc(NC(=O)c2sc(=S)n3c2[nH]c(=O)c2ccccc23)c(C)c1,4.6*,.
Nn1c(SCc2cc(=O)oc3cc(O)c(O)cc23)nnc1-c1ccncc1,68.2,25.0
CC(C)C(=O)/C(C#N)=N/Nc1ccc(F)cc1,8.0*,-13.0
CN1CCN(S(=O)(=O)c2ccc(C(N)=O)cc2)CC1,98.1,7.0
Clc1cc2c(c3ncccc13)OCN(CCC1=CCCCC1)C2,0.1*,11.0
O=C(Cn1ncc2ccccc21)NCCc1ccccc1,100.1,6.0
CCOc1ccc(NC(=O)N2CCN(c3ccc(Cl)c(Cl)c3)CC2)cc1,106.8,.
C=CCSc1nnc(-c2ccc(C(C)(C)C)cc2)n1Cc1ccco1,8.7*,7.0
CC[C@H]1OC(=O)[C@H](C)[C@@H](O[C@H]2C[C@@](C)(OC)[C@@H](O)[C@H](C)O2)[C@H](C)[C@@H](O[C@@H]2O[C@H](C)C[C@H](N(C)C)[C@H]2O)[C@](C)(OC)C[C@@H](C)C(=O)[C@H](C)[C@@H](O)[C@]1(C)O,-0.8*,.
Cc1cc(C)c2cccnc2c1O,3.0*,21.0
Clc1ccc(-c2nc(-c3ccccc3)no2)cc1,106.8,2.0
O=S(=O)(/C=C/c1ccccc1)N1CCN(c2ncc(C(F)(F)F)cc2Cl)CC1,96.3,-6.0
COc1c(C(=O)O)csc1Cl,98.6,.
CC1COC2=C(N3CCN(C)CC3)C(F)=CC3C(=O)C(C(=O)O)=CN1C23 (centres undefined),-0.5*,-3.0
c1cc2c(cc1C1CCCCC1)c1c3n2CCCNC3CCC1 (centres undefined),-0.8*,5.0
Cc1ccc2c(c1)NC(c1ccc(C(=O)O)cc1)c1cccn1-2 (centres undefined),85.9,.
SMILES,Sa growth 42C,S aureus helic
CN(Cc1ccccc1)C(=O)c1cc(-c2ccc(F)cc2)on1,110.8,-8.0
Cc1ccc(S(=O)(=O)NC2=NCN(C)CN2)cc1,97.2,7.0
O=S(=O)(c1ccc(NC2CCN(Cc3ccccc3)CC2)nc1)N1CCCCC1,94.0,38.0*
CCNC(=O)/N=C1\NC(=O)C(C(C)C)O1 (centres undefined),86.3,-7.0
Cc1cccc(OCCOC(=O)c2ccc(O)cc2)c1,94.7,-24.0
COCC1=C(C(=O)OC(C)OC(=O)OC(C)C)N2C(=O)[C@@H](NC(=O)C(=NOC)c3csc(N)n3)[C@H]2SC1 (some centres undefined),16.3,.
O=C(COc1cccc2c1CCN(Cc1cccnc1)C2=O)Nc1ccccc1,.,12.0
NNc1nc(NN)nc(Nc2cccc(C(F)(F)F)c2)n1,76.6,9.0
CCOC(=O)c1cc2ncc(C(F)(F)F)cc2s1,93.3,.
O=C(O)Cn1ccccc1=O,44.4*,7.0
CCC(C(=O)OC(C)C)n1cnc2sc3c(c2c1=O)CCC(C)C3 (centres undefined),34.0*,5.0
CC(C)Nc1ccc(Nc2ccnc3cc4ccccc4cc23)cc1,-1.9*,67.0*
Cc1ccc(CS(=O)(=O)c2ncc(Cl)c(C(=O)Nc3nc4ccc(C)cc4s3)n2)cc1,92.1,.
COc1ccc(C(=O)Cn2nc(CNc3ccc(Br)cc3)[n+]3c2CCCCC3)cc1,1.4*,7.0
Cc1ccc(Cc2c(C)nc3c(-c4ccccc4)c(C)[nH]n3c2=O)cc1,108.2,.
CCC(=O)N1CCN(c2ccc(NC(=S)NC(=O)c3cc4ccccc4o3)cc2Cl)CC1,108.6,-1.0
C/C(=N\NC(N)=O)C1CCCCC1,97.5,8.0
COc1ccccc1NC(=O)Cc1nc(CN2CC(C)OC(C)C2)cs1 (centres undefined),103.7,-5.0
Cc1ccc(C(=O)C(C)Sc2nnnn2C)cc1 (centres undefined),71.8,-6.0
CC(Nc1nc(C(C)(C)C)cs1)=C(C#N)C#N,4.2*,7.0
CCCc1c(C(=O)N2CC(C)OC(C)C2)cnn1-c1ccccc1 (centres undefined),84.5,.
CCc1[nH]c(=S)c(C#N)c(-c2ccccc2)c1C(=O)OC,122.5,2.0
Cc1cc(O)c(C(c2ccncc2)N2CCCCC2)c(=O)n1Cc1ccco1 (centres undefined),88.9,13.0
CN(C)c1ccc2nc3ccc(=[N+](C)C)cc-3sc2c1,51.8,.
Cc1cc(C(=O)NNc2c(Cl)cc(Cl)cc2Cl)nn1C,91.3,18.0
